About 83,000 compounds went through this panel and 20% of them were active in at least one assay; those are over-represented in the sample as a whole.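 In brief: 96-well plates, 48 h treatment, single concentration, percent growth endpoint.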 Unmarked numbers belong to inactive results. Calls of active or inactive are those of the source. The calls were made as follows: active = growth percent below 10; inactive = the rest.

Data on seven compounds can be found in PubChem BioAssay (NCI).

Some test systems named below: SK-MEL-2 melanoma; EKVX NSCLC; SN12C renal; UO-31 renal; TK-10 renal; ACHN renal; CAKI-1 renal; A498 renal; CCRF-CEM leukemia; MOLT-4 leukemia; SR leukemia; RPMI-8226 leukemia; OVCAR-8 ovarian; OVCAR-5 ovarian; OVCAR-4 ovarian; SK-OV-3 ovarian; IGROV1 ovarian; OVCAR-3 ovarian; HS 578T breast; NCI/ADR-RES ovarian.
Holding throughout (test): NCI-60 one-dose screen, 48 h (100 = growth as untreated, 0 = no growth, -100 = all killed)
Common to all, as to details: 10 µM unless noted

`Cn1cc(-c2ccc(-c3cn(C)c4ccc(Cl)cc34)[nH]2)c2cc(Cl)ccc21`: the growth was -18.9% (active) with SK-MEL-2 melanoma; -89.2% (active) in the assay with EKVX NSCLC; 7.64% (active) with SN12C renal; -93.1% (active) in the assay with UO-31 renal; -28.7% (active) in the assay with TK-10 renal; -100% (active) in the assay on ACHN renal. The growth in the assay on CAKI-1 renal is 4.42% (active); in the assay on A498 renal, 48.6%; in the assay with CCRF-CEM leukemia it was -12.9% (active); with MOLT-4 leukemia it was 19.1%; in the assay on SR leukemia it was -13% (active); in the assay with RPMI-8226 leukemia, 7.74% (active). For the same compound, the growth with OVCAR-8 ovarian is -5.8% (active); in the assay on OVCAR-5 ovarian, -14.1% (active); with OVCAR-4 ovarian, -57.7% (active); in the assay with SK-OV-3 ovarian it was -53.5% (active); with IGROV1 ovarian it was -45.9% (active); in the assay on OVCAR-3 ovarian, -84% (active). Also, the growth with HS 578T breast is -28.6% (active); in the assay on NCI/ADR-RES ovarian, -22.5% (active).

As for `C=C(C)[C@@H]1CC[C@]2(C)[C@H](CC=C3[C@@H]4CC(C)(C)CC[C@]4(CO)CC[C@]32C)[C@@]1(C)CCCN`, the growth in the assay on SK-MEL-2 melanoma was -35.7% (active); with EKVX NSCLC it was 97.4%; in the assay on SN12C renal, -59.7% (active); in the assay with UO-31 renal, 47.7%; with TK-10 renal, -45.8% (active); in the assay with ACHN renal, -40.8% (active). Further, the growth in the assay with CAKI-1 renal was 40.3%; in the assay with A498 renal, 80.5%; in the assay on CCRF-CEM leukemia, -18.4% (active); with MOLT-4 leukemia, -35.9% (active); in the assay with SR leukemia, -52.1% (active); in the assay on RPMI-8226 leukemia it was -47.5% (active). For the same compound, the growth is -85.1% (active) in the assay on OVCAR-8 ovarian; 26% with OVCAR-5 ovarian; -21.8% (active) in the assay on OVCAR-4 ovarian; 82.8% in the assay with SK-OV-3 ovarian; 8.73% (active) in the assay on IGROV1 ovarian; -42% (active) in the assay on OVCAR-3 ovarian. Besides, the growth in the assay on HS 578T breast is 43.4%; in the assay with NCI/ADR-RES ovarian it was 49.1%.

With `CN1CCN(CCOc2ccc(-c3cnc4c(-c5cccc(F)c5F)cnn4c3)cc2)CC1`, the growth was 99.9% with SK-MEL-2 melanoma; 78.6% in the assay with EKVX NSCLC; 90.3% with SN12C renal; 80.8% with UO-31 renal; -64.2% (active) in the assay on TK-10 renal; -22.7% (active) in the assay on ACHN renal. The growth in the assay on CAKI-1 renal was -8.23% (active); in the assay on A498 renal, 95.4%; in the assay on CCRF-CEM leukemia, -13.3% (active); with MOLT-4 leukemia it was 80.5%; in the assay with SR leukemia, -1.72% (active); in the assay with RPMI-8226 leukemia, -30.5% (active). Further, the growth was 4.29% (active) with OVCAR-8 ovarian; 116% in the assay on OVCAR-5 ovarian; -49.8% (active) in the assay on OVCAR-4 ovarian; 108% in the assay with SK-OV-3 ovarian; 81.7% in the assay with IGROV1 ovarian; -52.6% (active) with OVCAR-3 ovarian. For the same compound, the growth in the assay with HS 578T breast was 103%; in the assay on NCI/ADR-RES ovarian it was 8.9% (active).

Turning to `COc1cccc(Nc2ncnc3cc(NC(=O)CCl)ccc23)c1`, the growth with SK-MEL-2 melanoma is -45.3% (active); in the assay with EKVX NSCLC it was -24.4% (active); in the assay on SN12C renal it was -74.7% (active); in the assay on UO-31 renal it was -93.9% (active); in the assay on TK-10 renal it was -13.2% (active); with ACHN renal, -97.6% (active). Also, the growth is -97.2% (active) in the assay on CAKI-1 renal; -5.63% (active) in the assay with A498 renal; -26.9% (active) in the assay with CCRF-CEM leukemia; -31% (active) with MOLT-4 leukemia; -23.3% (active) in the assay with SR leukemia; -44.8% (active) in the assay on RPMI-8226 leukemia. For the same compound, the growth in the assay with OVCAR-8 ovarian is -36.6% (active); in the assay with OVCAR-5 ovarian it was -82.2% (active); with OVCAR-4 ovarian, -59.5% (active); in the assay with SK-OV-3 ovarian it was -15.9% (active); with IGROV1 ovarian, -64.7% (active); in the assay with OVCAR-3 ovarian, -82.9% (active). In addition, the figures for the growth in the assay on HS 578T breast and in the assay on NCI/ADR-RES ovarian were -15.4% (active) and -26.4% (active), respectively.

In the case of `O=C(Cc1ccc(NC(=O)c2cccc(Cl)c2)cc1)NCc1ccccc1`, the growth in the assay with SK-MEL-2 melanoma was 46.8%; in the assay on EKVX NSCLC it was 72.8%; in the assay on SN12C renal, 58.1%; in the assay on UO-31 renal it was 59.9%; with TK-10 renal, 64.3%; with ACHN renal, 65%. Moreover, the growth was 52% in the assay on CAKI-1 renal; 42.2% in the assay with A498 renal; 22.7% in the assay on CCRF-CEM leukemia; 39.7% in the assay with MOLT-4 leukemia; 11.3% in the assay with SR leukemia; 65.8% with RPMI-8226 leukemia. Moreover, the growth in the assay with OVCAR-8 ovarian is 67.1%; with OVCAR-5 ovarian it was 73.2%; in the assay with OVCAR-4 ovarian it was 82.8%; in the assay on SK-OV-3 ovarian, 57.6%; with IGROV1 ovarian, 49.4%; in the assay with OVCAR-3 ovarian it was 16.7%. For the same compound, the growth in the assay on HS 578T breast was 32.9%; in the assay on NCI/ADR-RES ovarian it was 50.5%.

`COc1cc(NC(=O)c2cncnc2Nc2ccc3c(ccn3Cc3ccccn3)c2)cc(OC)c1`: the growth is 45% in the assay on SK-MEL-2 melanoma; 68.4% with EKVX NSCLC; 56.2% in the assay on SN12C renal; 46% with UO-31 renal; 73.3% in the assay with TK-10 renal; 66.5% with ACHN renal. For the same compound, the growth was 44.2% in the assay with CAKI-1 renal; -12.5% (active) in the assay on A498 renal; 22.3% in the assay on CCRF-CEM leukemia; 24.9% in the assay with MOLT-4 leukemia; 12.9% with SR leukemia; 43.5% in the assay on RPMI-8226 leukemia. For the same compound, the growth is 65.8% in the assay on OVCAR-8 ovarian; 76.6% in the assay with OVCAR-5 ovarian; 78.4% in the assay with OVCAR-4 ovarian; 57.9% with SK-OV-3 ovarian; 45.4% with IGROV1 ovarian; 9.55% (active) with OVCAR-3 ovarian. In addition, the growth in the assay with HS 578T breast is 35.2%; in the assay with NCI/ADR-RES ovarian, 35%.

As to `C[C@@H]1O[C@@H](O[C@@H]2C[C@H](c3ccc4c(c3O)C(=O)C3=C(C4=O)[C@@]4(O)C(=O)C[C@](C)(O)C[C@@]4(O)C=C3)O[C@H](C)[C@H]2O)CC[C@@H]1O[C@H]1C[C@@H](O)[C@H](O)[C@@H](C)O1`, the growth is 110% in the assay on SK-MEL-2 melanoma; 98% with EKVX NSCLC; 98.4% in the assay with SN12C renal; 82.8% in the assay with UO-31 renal; 97.4% in the assay on TK-10 renal; 90.8% in the assay on ACHN renal. In addition, the growth in the assay with CAKI-1 renal is 93.3%; with A498 renal, 108%; in the assay on CCRF-CEM leukemia, 90.5%; in the assay on MOLT-4 leukemia, 86.6%; with SR leukemia it was 89.6%; in the assay with RPMI-8226 leukemia, 95.3%. Moreover, the growth in the assay with OVCAR-8 ovarian is 98.2%; in the assay with OVCAR-5 ovarian, 110%; with OVCAR-4 ovarian, 87.1%; in the assay with SK-OV-3 ovarian it was 111%; in the assay with IGROV1 ovarian, 96.4%; with OVCAR-3 ovarian, 98.1%. In addition, the results for the growth with HS 578T breast and in the assay on NCI/ADR-RES ovarian were 105% and 97%, respectively.
